Activity calls are given as the source filed them. Calls follow the shape of the dose curve; as a rule, active = well fitted curve in the direction sought with a large enough effect; inconclusive = small, poorly fitted or top-dose-only effect, or effect the other way, or another doubt; inactive = no such curve, though single readings can be large or run the other way.

The values that follow come from PubChem BioAssay (NCATS).

This experiment is described as follows: qHTS of Nrf2 Activators: LOPAC Validation (AID 624149). To be noted: Nrf2/ARE reporter cell assay; series mostly up to 46.1 µM. From the text:
Many diseases have some form of oxidative stress injury and ties to inflammation, causing a host of problems for the patient. The antioxidant response element (ARE) plays an important role in alleviating the harmful effects of oxidative stress. The antioxidant response element (ARE) is a transcriptional regulatory element involved in the activation of genes coding for a number of antioxidant proteins and detoxifying enzymes. These enzymes work in concert to protect tissues from oxidative insults and chemical toxicities in human hepatocytes and immune cells. The protective effects of ARE activation are primarily triggered through Nrf2 (NF-E2-related factor) binding to and activating AREs. It is known that Nrf2 controls the production of over 250 antioxidant and detoxification proteins (Hu et al., 2006), thereby protecting tissues by increasing cellular antioxidant content and suppressing inflammatory signaling pathways. The transcription factor Nrf2 is a central link between oxidative chemicals, such as phenolic antioxidants and electrophilic compounds, and the activation of ARE. Nrf2 levels are constitutively low as a consequence of its interaction with Keap1, which targets its degradation (Zipper and Mulcahy, 2002). Electrophiles react with key cysteine residues in Keap1, releasing Nrf2 and allowing its translocation to the nucleus. Once within the nucleus, Nrf2 complexes with coactivators such as p300, and binds to the AREs to induce gene transcription of cytoprotective enzymes, resulting in the prevention of toxicity. Activation of Nrf2 protects tissues by increasing cellular antioxidant content and suppressing inflammatory signaling pathways. Identifying novel and potent Nrf2 activators by using the AREc32 cell line to detect ARE activation by small molecules will lead to the identification and development of probes to study protective pathways in multiple tissues. These specific probes are essential to study the ARE pathway, and eventually to determine whether this pathway does activate genes that could protect against a host of diseases, including cardiovascular diseases, obesity, diabetes, Alzheimer's, and Parkinson's disease.
This project's aim is to identify novel and potent Nrf2 activators by using the AREc32 cell line to detect ARE activation by small molecules, which will lead to the identification and development of probes to study the ARE pathway.
NIH Chemical Genomics Center [NCGC]
NIH Molecular Libraries Probe Centers Network [MLPCN]
Assay Submitter (PI): Curtis Klaassen, University of Kansas Medical Center
5 uL of 1000 cells/well of AREc32_Fluc cells are seeded into 1536-well plate in OPTI-MEM medium with 5% FBS. The plates are incubated overnight at 37 deg C with 5% CO2. Then through pin tool transfer, 23 nL of compounds are added to each well before a 24 hr incubation at 37 deg C with 5% CO2. After the addition of 2.5 uL of Steady-Glo. the plates are kept at RT for 30 min, before they are read on the ViewLux
(In general: In qHTS, concentration-response curves come from the screen itself.)
Regarding `O=C1Cc2cc(CCN3CCN(c4nsc5ccccc45)CC3)c(Cl)cc2N1`, the outcome was inactive.
The entry for `COc1ccc2c(c1)c(CC(=O)O)c(C)n2C(=O)c1ccc(Cl)cc1` is “inactive”.
For `CCc1cccc2c3c([nH]c12)C(CC)(CC(=O)O)OCC3` (stereo not given), the compound was classed as inactive.
The entry for `CC1COc2c(N3CCN(C)CC3)c(F)cc3c(=O)c(C(=O)O)cn1c23` (stereo not given) is “inactive”; for `COc1ccc2[nH]cc(CCNC(C)=O)c2c1` it is “inactive”.
The entry for `Cc1cc(C(C)(C)C)cc(C)c1CC1=NCCN1` is “inactive”; for `CC[N+](CC)(CC)CCOc1cccc(OCC[N+](CC)(CC)CC)c1OCC[N+](CC)(CC)CC` it is “inactive”; for `CN(C)CCC=C1c2ccccc2C=Cc2ccccc21` it is “inactive”.
The entry for `O=C1N(c2ccccc2)c2ccccc2C1(Cc1ccncc1)Cc1ccncc1` is “inactive”; for `CC(C)C(=O)Nc1ccc([N+](=O)[O-])c(C(F)(F)F)c1` it is “inactive”.
Consider `NCCCCCC(=O)O`, for which the compound was classed as inactive.
For the compound `COc1ccccc1N1CCN(CC(O)COc2cccc3ccccc23)CC1` (stereo not given), the compound was classed as inactive.
The entry for `Cc1ccc(C(=O)Nc2ccc(S(=O)(=O)O)c3cc(S(=O)(=O)O)cc(S(=O)(=O)O)c23)cc1NC(=O)c1cccc(NC(=O)Nc2cccc(C(=O)Nc3cc(C(=O)Nc4ccc(S(=O)(=O)O)c5cc(S(=O)(=O)O)cc(S(=O)(=O)O)c45)ccc3C)c2)c1` is “inactive”.
In the case of `CN1CCN(CCCN2c3ccccc3Sc3ccc(Cl)cc32)CC1`, the compound was called inactive.
With `COc1ccccc1OCCNCC(O)COc1cccc2[nH]c3ccccc3c12` (stereo not given), the outcome was inactive.
The entry for `CCCNCC(O)COc1ccccc1C(=O)CCc1ccccc1` (stereo not given) is “inactive”.
For the compound `Cc1cc(C(C)(C)C)c(O)c(C)c1CC1=NCCN1`, the call was inactive.
Regarding `NCCc1cnc[nH]1`, the compound was called inactive.
`Cn1c(=O)c2[nH]cnc2n(C)c1=O`: the compound was classed as inactive.
The entry for `COc1ccccc1OCC(O)CN1CCN(CC(=O)Nc2c(C)cccc2C)CC1` (stereo not given) is “inactive”; for `NCCS(=O)(=O)O` it is “inactive”; for `CN(C)CCOC(c1ccccc1)c1ccccc1` it is “inactive”.
With `O=c1c(-c2ccc(O)cc2)coc2cc(O)cc(O)c12`, the compound was called inactive.
The entry for `O=c1[nH]cc(F)c(=O)[nH]1` is “inactive”; for `CS(=O)(=O)Nc1ccc([N+](=O)[O-])cc1Oc1ccccc1` it is “inactive”; for `CN(C)CCCN1c2ccccc2CCc2ccc(Cl)cc21` it is “inactive”.
For the compound `Cc1cnc(C(=O)NCCc2ccc(S(=O)(=O)NC(=O)NC3CCCCC3)cc2)cn1`, the outcome was inactive.
Regarding `O=C(Nc1ccc([N+](=O)[O-])cc1Cl)c1cc(Cl)ccc1O`, the call was inactive.
Turning to `N[C@@H](Cc1c[nH]c2ccc(O)cc12)C(=O)O`, the call was inactive.
The entry for `Cc1cn([C@H]2C[C@H](N=[N+]=[N-])[C@@H](CO)O2)c(=O)[nH]c1=O` is “inactive”; for `COc1nc(C)nc(Cl)c1NC1=NCCN1` it is “inactive”; for `Clc1ccc2nsnc2c1NC1=NCCN1` it is “inactive”.
The entry for `CN1C(C(=O)Nc2ccccn2)=C(O)c2ccccc2S1(=O)=O` is “inactive”; for `CC(CCc1ccc(O)cc1)NCCc1ccc(O)c(O)c1` (stereo not given) it is “inactive”; for `COc1ccc(CCN(C)CCCC(C#N)(c2ccc(OC)c(OC)c2)C(C)C)cc1OC` (stereo not given) it is “inactive”.
Take `CCOC(=O)C(C)(C)Oc1ccc(Cl)cc1`: the compound was classed as inactive.
Turning to `C[C@H]1c2cccc(O)c2C(O)=C2C(=O)[C@]3(O)C(O)=C(C(N)=O)C(=O)[C@@H](N(C)C)[C@@H]3[C@@H](O)[C@@H]21`, the result was inactive.
The entry for `Nc1nc2c(ncn2COC(CO)CO)c(=O)[nH]1` is “inactive”; for `CCOC(=O)c1ncn2c1CN(C)C(=O)c1cc(F)ccc1-2` it is “inactive”; for `CC(C)(Oc1ccc(C2CC2(Cl)Cl)cc1)C(=O)O` (stereo not given) it is “inactive”.
